Hits are enriched below; roughly 4.8% of the tested compounds scored in any of these assays.
hcDAF-12 act: activates DAF-12 receptor from parasite H. contortus; HEK293 hcDAF-12 lit1-tk-luc reporter, luminescence; 0% DMSO, 100% Δ7-dafachronic acid; activation, % at 6.8 µM; 1.4% of 370,000 active;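 active means activation above the mean of all tested compounds plus 3 SD, cut at about 5.5% in these data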
hgDAF-12 ag: activates the H. glycines DAF-12 receptor ligand-binding domain | 1.8% of 370,000 active | HEK293 GAL4-hgDAF12 UAS-luciferase reporter, agonist luminescence; normalized to butyrate control | activation, % at 6.8 µM | AID 687014;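 active means activation above a cutoff set at the mean of all screened compounds plus 3 SD, cut at about 10% in these data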
DAX1 inh-1: inhibits human nuclear receptor DAX1. HEK293 Gal4-DAX1 luciferase reporter, luminescence. inhibition, % at 6.75 µM. 0.99% of 340,000 active;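 active means inhibition above the mean over all tested compounds plus 3 SD, cut at about 4.2% in these data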;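 further: inhibition shows as a rise in luminescence from relieved DAX1 repression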
Target sequence (P51843 207-470 limits assumed): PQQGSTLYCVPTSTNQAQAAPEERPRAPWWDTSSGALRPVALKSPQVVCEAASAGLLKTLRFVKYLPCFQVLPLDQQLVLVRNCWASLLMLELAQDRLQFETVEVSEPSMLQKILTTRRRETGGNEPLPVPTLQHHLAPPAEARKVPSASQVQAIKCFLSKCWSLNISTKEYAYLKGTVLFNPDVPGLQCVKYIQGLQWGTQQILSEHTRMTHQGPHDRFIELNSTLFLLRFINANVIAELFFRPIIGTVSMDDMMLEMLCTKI
SMARCA2 act: SMARCA2 function activation, primary screen | MG213 cells, MMTV-luciferase reporter, dexamethasone, overnight | activation, % at 9.1 µM | AID 652017 | 1% of 370,000 active; in the data active means activation above about 7.8%
ssDAF12 agonist: S. stercoralis DAF-12 activation, primary screen | HEK293 ssDAF-12/GRIP1 lit1-tk-luc reporter, luminescence; % of 3 µM dafachronic acid response | activation, % at 6.8 µM | 1% of 370,000 active;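 active means activation above the mean over all tested compounds plus 3 SD, cut at about 0.9% in these data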
DAX1 inh-2: blocks DAX1 repression of SF-1 activated StAR promoter; HEK293T StAR-luciferase reporter, SF-1/DAX-1 repression relief; inhibition, % at 6.8 µM; 1.1% of 370,000 active; AID 652010;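 active means inhibition above the mean over all tested compounds plus 3 SD, cut at about 3.6% in these data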;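 further: higher inhibition means more luminescence from relief of DAX-1 repression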
DAX1 inh confirm: confirmation of human DAX1 (NR0B1) inhibitors | inhibition, % at 6.8 µM | 87% of 2,400 active | shares compounds with DAX1 inh-2 | HEK293T StAR-promoter luciferase reporter, SF-1/DAX-1 repression;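 active means inhibition above the average of every tested compound plus 3 SD, cut at about 3.8% in these data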;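 further: active compounds raise luminescence by relieving repression of the StAR reporter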
SF1 AF2mut Luc: nonselective inhibitor or artifact in SF-1 mutant DAX1 counter-screen; shares compounds with DAX1 inh-2; HEK293 StAR-luciferase, SF-1 AF2 mutant, luminescence; inhibition, % at 6.8 µM; 78% of 2,400 active;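 active means inhibition above the mean of all tested compounds plus 3 SD, cut at about 3% in these data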
SMARCA2 act conf: SMARCA2 activation, confirmation screen; shares compounds with SMARCA2 act; MG213 cells, MMTV-luciferase with dexamethasone, luminescence, overnight; MG213 cells expressing E1A, Rb sequestered; DMSO wells 0%, reference activator 100%; activation, % at 9.1 µM; 30% of 3,500 active;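 active means activation above its plate's cutoff, the mean activation of tested wells plus 3 SD, cut at about 7.9% in these data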
GAL4-VP16 Luc: counter-screen for SMARCA2 activators: GAL4-VP16 luciferase reporter activation; 41% of 3,500 active; HEK293 GAL4-VP16 pG5luc reporter, luciferase luminescence; scaled: DMSO wells 0%, SAHA wells 100%; activation, % at 9.1 µM; shares compounds with SMARCA2 act;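 active means activation above the solvent-only control well mean plus 3 SD, averaged across control plates, cut at about 5.2% in these data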
LXR ag: LXR-beta agonism as hcDAF-12 counter-screen; shares compounds with hcDAF-12 act; HEK293 Gal4-LXR tk-luc reporter, luminescence, 24 h; normalized: DMSO 0%, positive control 100%; activation, % at 6.8 µM; 3,400 tested, under 10 active; AID 743027;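 active means mean percent activation of the reporter above a cutoff set as the average over tested compounds plus their standard deviation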
Target sequence (P55055 whole entry, looked up, the tested form may be a part): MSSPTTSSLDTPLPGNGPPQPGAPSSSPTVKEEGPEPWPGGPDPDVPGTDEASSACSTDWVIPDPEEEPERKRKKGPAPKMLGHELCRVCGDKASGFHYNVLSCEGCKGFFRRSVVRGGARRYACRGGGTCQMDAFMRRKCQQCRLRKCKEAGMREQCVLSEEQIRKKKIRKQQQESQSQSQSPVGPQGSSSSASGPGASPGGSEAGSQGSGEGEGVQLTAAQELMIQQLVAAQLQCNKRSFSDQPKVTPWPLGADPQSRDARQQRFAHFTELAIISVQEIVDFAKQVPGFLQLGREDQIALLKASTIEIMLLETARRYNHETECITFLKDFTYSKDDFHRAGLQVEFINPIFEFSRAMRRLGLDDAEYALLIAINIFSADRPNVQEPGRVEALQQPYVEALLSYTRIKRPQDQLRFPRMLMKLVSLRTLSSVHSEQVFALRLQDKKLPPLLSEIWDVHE
hcDAF12 conf: confirmation of H. contortus DAF-12 agonists; 61% of 3,400 active; AID 743032; HEK293 hcDAF-12 lit1-tk-luc reporter, luminescence; % of Δ7-dafachronic acid response; shares compounds with hcDAF-12 act; activation, % at 6.8 µM;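 active means mean activation across triplicate tests above the threshold derived from the earlier primary screen, cut at about 5.5% in these data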
hgDAF12 ag: hgDAF-12 agonism, confirmation assay. HEK293 GAL4-hgDAF12 luciferase reporter, agonist mode; percent of butyrate response. shares compounds with hgDAF-12 ag. 80% of 3,300 active. activation, % at 6.8 µM;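 active means mean activation over triplicate wells above the hit cutoff derived from the earlier primary screen, cut at about 11% in these data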
LXR ag 2: LXR-beta agonism as DAF-12 counter-screen. shares compounds with hgDAF-12 ag. HEK293 Gal4-LXR luciferase reporter, 24 h. activation, % at 6.8 µM. 3,300 tested, under 10 active;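 active means mean activation of the triplicate above a set limit carried over from the primary screen, none filed active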
Each line names hits and unclear results; the compound was inactive in the other large screens (follow-up assays come after a bar, where shown); ! = not active in a repeat.

Cc1nn(-c2nnc(NC3CCCCC3)nn2)c(C)c1Br	hcDAF-12 act 6.1, hgDAF-12 ag 18, ssDAF12 agonist 1.8, DAX1 inh-2 5.2 | DAX1 inh confirm 13 | SF1 AF2mut Luc 8.3 | hgDAF12 ag 16 | LXR ag 2 inactive
O=S(=O)(c1ccccc1)N(Cc1ccccn1)Cc1ccccn1	none
C/C(=N\NC(=O)c1ccc2ccccc2c1)c1cccs1	hgDAF-12 ag 13, DAX1 inh-2 9.8 | DAX1 inh confirm 7.5 | SF1 AF2mut Luc 5.0 | hgDAF12 ag 21 | LXR ag 2 inactive
Cn1cc(S(=O)(=O)N2CCCC2)cc1C(=O)NCc1ccccc1	none
O=C(Nc1nccs1)c1cncc(Br)c1	hcDAF-12 act 7.9, hgDAF-12 ag 14.8, DAX1 inh-2 6.3 | DAX1 inh confirm 7.6 | SF1 AF2mut Luc 6.3 | LXR ag inactive | hcDAF12 conf 6.0 | hgDAF12 ag 10.8 | LXR ag 2 inactive
O=C(NNC(=S)Nc1ccc(Br)cc1)c1cccnc1	none
CC(CC(c1ccccc1)N1CCc2ccccc2C1)=NO (stereo unspecified)	none
CN(C)CCCn1c(=O)n(CCc2ccccc2)c(=O)c2c3c(sc21)CCCCC3	none
COc1cc(SC)ccc1C(=O)Nc1ccc(C)cc1	hcDAF-12 act 14.1, hgDAF-12 ag 18.0, DAX1 inh-1 7.1, ssDAF12 agonist 2.1, DAX1 inh-2 5.5 | DAX1 inh confirm 12.8 | SF1 AF2mut Luc 9.9 | LXR ag inactive | hcDAF12 conf 13.2 | hgDAF12 ag 20.1 | LXR ag 2 inactive
O=C(O)CCn1c(=O)sc2ccccc21	none
CC1Cc2ccccc2N1C(=O)/C=C/c1cccc(F)c1 (stereo unspecified)	hgDAF-12 ag 16, SMARCA2 act 8.2, DAX1 inh-2 6.1 | DAX1 inh confirm 7.6 | SF1 AF2mut Luc 6.9 | SMARCA2 act conf inactive | GAL4-VP16 Luc 9.9 | hgDAF12 ag 16 | LXR ag 2 inactive
COC(=O)Cc1ccc2sc(-c3ccccc3)nc2c1	hcDAF-12 act 13, hgDAF-12 ag 21, ssDAF12 agonist 1.0, DAX1 inh-2 5.9 | DAX1 inh confirm 13 | SF1 AF2mut Luc 8.6 | LXR ag inactive | hcDAF12 conf 11 | hgDAF12 ag 17 | LXR ag 2 inactive
C/C(=N\NC(=O)c1cccs1)c1ccc(C(=O)O)s1	hcDAF-12 act 7.0, hgDAF-12 ag 15, DAX1 inh-2 8.0 | DAX1 inh confirm inactive | SF1 AF2mut Luc inactive | LXR ag inactive | hcDAF12 conf inactive | hgDAF12 ag inactive | LXR ag 2 inactive
Cc1cc(S(=O)(=O)N2CCCC(N(C)CCc3ccccn3)C2)c(C)s1 (stereo unspecified)	none
COc1ccc2oc(-c3ccccc3)cc(=O)c2c1	hcDAF-12 act 7.6, hgDAF-12 ag 13, ssDAF12 agonist 1.1, DAX1 inh-2 5.8 (no result: DAX1 inh-1) | DAX1 inh confirm 13 | SF1 AF2mut Luc 5.4 | LXR ag inactive | hcDAF12 conf 8.5 | hgDAF12 ag 16 | LXR ag 2 inactive
COC(=O)c1ccccc1NC(=O)CN(C)S(=O)(=O)c1ccc(OC)cc1	none
Clc1ccc(OCCSc2ncccn2)c(Br)c1	hcDAF-12 act 6.4, hgDAF-12 ag 20.7, DAX1 inh-1 4.4, ssDAF12 agonist 1.8, DAX1 inh-2 5.5 | DAX1 inh confirm 15.5 | SF1 AF2mut Luc 8.1 | hgDAF12 ag 22.4 | LXR ag 2 inactive
COc1ccc(-c2n[nH]c(=S)n2/N=C/C=C\c2ccccc2OC)cc1	none
Cc1ccc(C(C#N)=Cc2ccc3c(c2)OCO3)cc1	hgDAF-12 ag 18, SMARCA2 act 14, DAX1 inh-2 6.8 | DAX1 inh confirm 11 | SF1 AF2mut Luc 5.0 | SMARCA2 act conf inactive | GAL4-VP16 Luc 11 | hgDAF12 ag 21 | LXR ag 2 inactive
Cc1nn2cc(-c3ccccc3)nc2s1	hgDAF-12 ag 14, DAX1 inh-2 5.7 | DAX1 inh confirm 10 | SF1 AF2mut Luc 7.5 | hgDAF12 ag 15 | LXR ag 2 inactive
CC(=O)c1cccc(NC(=O)CN2CCN(S(=O)(=O)/C=C/c3ccccc3)CC2)c1	none
Cc1ccc(Cc2c(-c3ccc(Br)cc3)nc3cc(C)ccn23)cc1	hgDAF-12 ag 14, SMARCA2 act 8.2, DAX1 inh-2 7.5 | DAX1 inh confirm 3.7 | SF1 AF2mut Luc inactive | SMARCA2 act conf inactive | GAL4-VP16 Luc inactive | hgDAF12 ag inactive | LXR ag 2 inactive
NC(=S)Nc1cccc(O)c1	none
C/C(N)=C(/C#N)C(=O)CSc1nnc(-c2ccc(OC(F)F)cc2)o1	hcDAF-12 act 6.8!, hgDAF-12 ag 19.7, DAX1 inh-1 6.3!, DAX1 inh-2 4.8 | DAX1 inh confirm 10.6 | SF1 AF2mut Luc 8.2 | LXR ag inactive | hcDAF12 conf 7.3 | hgDAF12 ag 13.5 | LXR ag 2 inactive
C/C(=N\NC(=O)c1nn(C)c(C)c1Br)c1ccc(NC(=O)c2ccoc2C)cc1	hcDAF-12 act 8.5, hgDAF-12 ag 20, DAX1 inh-2 5.5 | DAX1 inh confirm inactive | SF1 AF2mut Luc inactive | LXR ag inactive | hcDAF12 conf inactive | hgDAF12 ag inactive | LXR ag 2 inactive
CN1/C(=C\C=C2/SC(=S)NC2=O)C(C)(C)c2ccccc21	none
NC(=O)c1ccsc1NC(=O)c1ccc(N2CCCC2=O)cc1	hcDAF-12 act 7.4, hgDAF-12 ag 25.5, ssDAF12 agonist 1.0, DAX1 inh-2 6.7 | DAX1 inh confirm 14.3 | SF1 AF2mut Luc 9.6 | LXR ag inactive | hcDAF12 conf 6.9 | hgDAF12 ag 16.7 | LXR ag 2 inactive
CCCCc1ccc(-c2ccc(Br)cc2)nc1	none
